What is called AC50 is the midpoint of the concentration-response curve, whichever way the signal moves.

More than one record can exist for a structure, and the calls need not agree. Activity calls are given as the source filed them. How the source made its calls: active means hit-call score of the fitted dose curve at least 0.9, where 1 is the maximum; inactive means score below 0.9.

Read-out in assay [1]: Matrix Metallopeptidase 9 (MMP9), MMP9 (gene 4318)
Description: BSK_KF3CT_MMP9: BioMAP Diversity Plus: KF3CT Assay for Matrix Metallopeptidase 9 (MMP9) Biomarker Activity (AID 2283074).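 On AC50: MMP9 protein level quantified by ELISA in the co-culture.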 The settings on record: primary human keratinocytes with fibroblasts; actives raise or lower the signal. In outline:
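ELISA read-out of MMP-9 at 24 h post-dosing in a co-culture of human skin keratinocytes and foreskin fibroblasts. Gain or loss of signal was fitted in both directions against DMSO.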

Read-out in assay [2]: urokinase plasminogen activator (uPA), PLAU (gene 5328)
Description: BSK_KF3CT_uPA: BioMAP Diversity Plus: KF3CT Assay for urokinase plasminogen activator (uPA) Biomarker Activity (AID 2283075). As to conditions: primary human keratinocytes with fibroblasts; actives raise or lower the signal. In outline:
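Skin co-culture (keratinocytes + foreskin fibroblasts), human primary; 24 h post-dose; uPA by ELISA; gain/loss fit vs DMSO baseline.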

Read-out in assay [3]: CD40, CD40 (gene 958)
Kind of assay: BSK_LPS_CD40: BioMAP Diversity Plus: LPS Assay for CD40 Biomarker Activity (AID 2283076). As to conditions: primary human HUVEC with PBMC; actives raise or lower the signal. In outline: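 HUVEC plus PBMC co-culture stimulated with LPS; CD40 quantified by ELISA 24 h after compound dosing. Fitting was bidirectional relative to DMSO. SRB staining of parallel cultures flagged overt cytotoxicity.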

Read-out in assay [4]: E-selectin (Homo sapiens) (UniProt P16581)
Kind of assay: BSK_LPS_Eselectin: BioMAP Diversity Plus: LPS Assay for Eselectin Biomarker Activity (AID 2283077). The settings on record: primary human HUVEC with PBMC; actives raise or lower the signal. In outline: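 Human umbilical vein endothelial cells co-cultured with PBMC under LPS stimulation; cell-surface E-selectin measured by ELISA 24 h after dosing. Change in either direction versus DMSO, with SRB total-protein staining in parallel cultures for cytotoxicity.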

Read-out in assay [5]: Interleukin-8 (IL8), CXCL8 (gene 3576)
Kind of assay: BSK_LPS_IL8: BioMAP Diversity Plus: LPS Assay for Interleukin-8 (IL8) Biomarker Activity (AID 2283078). The settings on record: primary human HUVEC with PBMC; actives raise or lower the signal. In outline: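 Human umbilical vein endothelial cells co-cultured with PBMC, LPS-stimulated, exposed to compound for 24 h. IL-8 quantified by ELISA; fitted in both directions against DMSO, with SRB total-protein staining of parallel cultures for cytotoxicity.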

Assay [6] can be described thus: BSK_LPS_SRB: Viability Assessment in the BioMAP Diversity Plus: LPS Assay (AID 2283079).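 Further: total protein by sulforhodamine B absorbance as a cytotoxicity measure; measured one day after compound addition.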 As to conditions: primary human HUVEC with PBMC. The procedure, abridged: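 Co-culture of human umbilical vein endothelial cells and PBMC, read 24 h after dosing. Total protein by 0.1% SRB staining after 10% TCA fixation, absorbance at 560 nm; bidirectional fit against DMSO.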

Read-out in assay [7]: Interleukin-1 alpha (IL1a), IL1A (gene 3552)
Kind of assay: BSK_LPS_IL1a: BioMAP Diversity Plus: LPS Assay for Interleukin-1 alpha (IL1a) Biomarker Activity (AID 2283080). The settings on record: primary human HUVEC with PBMC; actives raise or lower the signal. In outline: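 Human umbilical vein endothelial cells co-cultured with PBMC and stimulated with LPS; IL-1a measured by ELISA 24 h after dosing. Bidirectional fitting against DMSO; cytotoxicity checked by SRB staining in parallel cultures.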

Read-out in assay [8]: Monocyte Chemoattractant Protein-1 (MCP1), CCL2 (gene 6347)
Kind of assay: BSK_LPS_MCP1: BioMAP Diversity Plus: LPS Assay for Monocyte Chemoattractant Protein-1 (MCP1) Biomarker Activity (AID 2283081).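 On AC50: secreted MCP-1 protein quantified by ELISA in culture supernatant.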 As to conditions: primary human HUVEC with PBMC; actives raise or lower the signal. In outline:
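Human umbilical vein endothelial cells co-cultured with PBMC, LPS-stimulated; secreted MCP-1 measured by ELISA 24 h after compound addition. Bidirectional curve fitting against DMSO baseline; SRB total-protein staining in parallel cultures for cytotoxicity.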

The nature of assay [9]: BSK_LPS_PGE2: BioMAP Diversity Plus: LPS Assay for Prostaglandin E2 (PGE2) Biomarker Activity (AID 2283082). As to conditions: primary human HUVEC with PBMC; actives raise or lower the signal. In outline: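 PGE2 release measured by ELISA in an LPS-activated co-culture of human umbilical vein endothelial cells and peripheral blood mononuclear cells, read at 24 h post-dosing. DMSO served as baseline for bidirectional curve fitting.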

Read-out in assay [10]: Macrophage colony-stimulating factor (MCSF), CSF1 (gene 1435)
Kind of assay: BSK_LPS_MCSF: BioMAP Diversity Plus: LPS Assay for Macrophage colony-stimulating factor (MCSF) Biomarker Activity (AID 2283083). As to conditions: primary human HUVEC with PBMC; actives raise or lower the signal. The procedure, abridged: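 HUVEC–PBMC co-culture, M-CSF measured by ELISA 24 h after chemical dosing. Fitted in both directions relative to DMSO as negative control; overt cytotoxicity assessed by SRB total-protein staining in parallel cultures.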

Read-out in assay [11]: Tissue Factor, F3 (gene 2152)
Description: BSK_LPS_TissueFactor: BioMAP Diversity Plus: LPS Assay for Tissue Factor Biomarker Activity (AID 2283084). The settings on record: primary human HUVEC with PBMC; actives raise or lower the signal. The procedure, abridged:
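Human umbilical vein endothelial cells co-cultured with PBMC were dosed with compound. Cell-surface CD142 was measured by ELISA 24 h later. Activity was fitted bidirectionally against DMSO, with SRB total-protein staining in parallel cultures for cytotoxicity.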

Read-out in assay [12]: Tumor necrosis factor (Homo sapiens) (UniProt P01375)
Kind of assay: BSK_LPS_TNFa: BioMAP Diversity Plus: LPS Assay for Tumour Necrosis Factor alpha (TNFa) Biomarker Activity (AID 2283085).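 On AC50: TNFa protein level quantified by ELISA in the co-culture.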 As to conditions: primary human HUVEC with PBMC; actives raise or lower the signal. In outline:
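TNFa was quantified by ELISA in LPS-activated co-cultures of human endothelial cells and PBMC, 24 h post-dosing. Both increases and decreases versus DMSO were fitted.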

Read-out in another assay: CD38, CD38 (gene 952)
Description: BSK_SAg_CD38: BioMAP Diversity Plus: SAg Assay for CD38 Biomarker Activity (AID 2283087). As to conditions: primary human HUVEC with PBMC; actives raise or lower the signal. In outline: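 CD38 quantified by ELISA (fluorescence) in a superantigen-activated endothelial cell–PBMC co-culture at 24 h post-dose. Activity fitted in both directions relative to DMSO; parallel SRB and Alamar Blue cytotoxicity read-outs.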

Read-out in assay [13]: CD40, CD40 (gene 958)
Description: BSK_SAg_CD40: BioMAP Diversity Plus: SAg Assay for CD40 Biomarker Activity (AID 2283088). The settings on record: primary human HUVEC with PBMC; actives raise or lower the signal. In outline:
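HUVEC plus PBMC co-culture, superantigen-activated, with CD40 read by ELISA 24 h after dosing. Curves fitted in both directions against DMSO. Overt cytotoxicity checked by parallel SRB total-protein staining.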

Read-out in the next assay: CD69, CD69 (gene 969)
Kind of assay: BSK_SAg_CD69: BioMAP Diversity Plus: SAg Assay for CD69 Biomarker Activity (AID 2283089).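 On AC50: cell surface CD69 protein quantified by ELISA with fluorescence detection.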 The settings on record: primary human HUVEC with PBMC; actives raise or lower the signal. In outline:
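Values derive from bidirectional fitting relative to DMSO vehicle. Cells: umbilical vein endothelium plus peripheral blood mononuclear cells, treated 24 h before fluorescent ELISA for CD69.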

Read-out in assay [14]: Monocyte Chemoattractant Protein-1 (MCP1), CCL2 (gene 6347)
Kind of assay: BSK_SAg_MCP1: BioMAP Diversity Plus: SAg Assay for Monocyte Chemoattractant Protein-1 (MCP1) Biomarker Activity (AID 2283090). The settings on record: primary human HUVEC with PBMC; actives raise or lower the signal. The procedure, abridged:
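Values derive from bidirectional fitting of ELISA-measured MCP1 against DMSO controls. Readings were taken 24 h after dosing human vascular endothelial cells co-cultured with peripheral blood mononuclear cells under superantigen stimulation.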

Read-out in assay [15]: E-selectin (Homo sapiens) (UniProt P16581)
Kind of assay: BSK_SAg_Eselectin: BioMAP Diversity Plus: SAg Assay for Eselectin Biomarker Activity (AID 2283091). The settings on record: primary human HUVEC with PBMC; actives raise or lower the signal. The procedure, abridged: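 Human umbilical vein endothelial cells co-cultured with peripheral blood mononuclear cells, SAg system. E-selectin is measured by ELISA 24 h after dosing and fitted bidirectionally against DMSO. Cytotoxicity is checked by SRB staining of parallel cultures.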

Read-out in assay [16]: Monokine induced gamma interferon (MIG), CXCL9 (gene 4283)
Description: BSK_SAg_MIG: BioMAP Diversity Plus: SAg Assay for Monokine induced gamma interferon (MIG) Biomarker Activity (AID 2283092). The settings on record: primary human HUVEC with PBMC; actives raise or lower the signal. The procedure, abridged: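 Values reflect bidirectional fitting of ELISA-measured MIG against DMSO vehicle, taken 24 h after dosing of a co-culture of human umbilical vein endothelial cells and peripheral blood mononuclear cells.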

Assay [17] can be described thus: BSK_SAg_PBMCCytotoxicity: PBMC Cytotoxicity Assessment in the BioMAP Diversity Plus: SAg Assay (AID 2283093).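 Further: fitted both ways against DMSO so a hit may be loss or gain of signal.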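 On AC50: PBMC superantigen activated with SEB plus TSST-1 one hour after compound addition.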 The settings on record: primary human HUVEC with PBMC. In outline:
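PBMC viability by Alamar Blue reduction, fluorescence read at 546/580 nm after 6 h dye exposure. Cells were dosed 1 h before SEB plus TSST-1 activation (20 ng/mL final each), then held 90 h; endothelial/PBMC human co-culture.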

E-selectin (Homo sapiens), sequence (P16581 whole entry, looked up): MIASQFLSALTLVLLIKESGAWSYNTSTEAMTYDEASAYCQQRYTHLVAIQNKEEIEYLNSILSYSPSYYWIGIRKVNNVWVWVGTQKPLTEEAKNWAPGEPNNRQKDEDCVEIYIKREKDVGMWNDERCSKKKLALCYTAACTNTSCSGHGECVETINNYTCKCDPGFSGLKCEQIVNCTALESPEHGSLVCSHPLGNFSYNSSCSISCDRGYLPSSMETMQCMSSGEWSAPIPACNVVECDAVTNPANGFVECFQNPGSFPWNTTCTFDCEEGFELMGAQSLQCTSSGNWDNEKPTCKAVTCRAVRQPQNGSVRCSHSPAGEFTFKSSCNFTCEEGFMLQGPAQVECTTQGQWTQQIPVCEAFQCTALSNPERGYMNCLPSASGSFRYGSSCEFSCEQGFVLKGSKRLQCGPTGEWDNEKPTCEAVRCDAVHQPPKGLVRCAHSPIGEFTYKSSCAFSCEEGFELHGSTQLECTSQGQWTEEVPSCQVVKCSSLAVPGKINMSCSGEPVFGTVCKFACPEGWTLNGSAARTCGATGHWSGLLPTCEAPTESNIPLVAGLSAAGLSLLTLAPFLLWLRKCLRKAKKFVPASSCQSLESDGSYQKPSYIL
Tumor necrosis factor (Homo sapiens), sequence (P01375 whole entry, looked up): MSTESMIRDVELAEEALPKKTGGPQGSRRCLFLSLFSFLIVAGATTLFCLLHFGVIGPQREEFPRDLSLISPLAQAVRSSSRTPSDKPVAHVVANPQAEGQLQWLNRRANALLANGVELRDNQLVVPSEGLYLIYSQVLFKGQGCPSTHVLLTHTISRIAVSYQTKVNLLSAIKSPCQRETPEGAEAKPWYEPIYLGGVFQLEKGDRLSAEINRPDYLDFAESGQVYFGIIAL

For the molecule `COC(=O)Cc1ccccc1`, the outcome in assay [1] is “inactive”; in assay [2], “inactive”; with CD40, CD40 (gene 958) [3] it was “inactive”; in assay [4], “inactive”; in [5], “inactive”; in assay [6] it was “inactive”. Besides, the outcome in assay [7], in assay [8], in [9], in assay [10], in assay [11] and in [12] was inactive. For the same molecule, the outcome with CD38, CD38 (gene 952) was “inactive”; with CD40, CD40 (gene 958) [13] it was “inactive”; with CD69, CD69 (gene 969), “inactive”; in assay [14], “inactive”; in assay [15] it was “inactive”; in [16] it was “inactive”. Moreover, the result in assay [17] was inactive. In the assay with CD40, CD40 (gene 958) [13], the AC50 is 31.3 µM (active).
Take `CC(C)(c1ccccc1)c1ccc(O)c(C(C)(C)c2ccccc2)c1`: the AC50 in assay [1] is 2.41 µM (active); in assay [2] it was 2.85 µM (active); with CD40, CD40 (gene 958) [3] it was 12.3 µM (active); in assay [5], 12 µM (active); in [6] it was 12.7 µM (active); in assay [7], 11.1 µM (active). Besides, the half-maximal activity concentration (AC50) in assay [8] is 10.1 µM (active); in assay [10], 9.66 µM (active); in [11], 12.6 µM (active); in assay [12], 12.3 µM (active); with CD38, CD38 (gene 952), 10.5 µM (active); with CD69, CD69 (gene 969), 11.9 µM (active). The AC50 in [14] was 9.77 µM (active); in assay [15], 11.9 µM (active); in [16], 11.4 µM (active); in assay [17], 8.97 µM (active). Besides, the result in assay [9] was inactive.
As for `C=CC(=O)OCCCCCC(C)C`, the outcome in assay [1] was “inactive”; in assay [2] it was “inactive”; with CD40, CD40 (gene 958) [3], “inactive”; in assay [4], “inactive”; in [5], “inactive”; in assay [6], “inactive”. For the same molecule, the outcome in [8] is “inactive”; in [9], “inactive”; in assay [10], “inactive”; in assay [11] it was “inactive”; in [12], “inactive”; in the assay with CD38, CD38 (gene 952), “inactive”. The outcome with CD40, CD40 (gene 958) [13] is “inactive”; with CD69, CD69 (gene 969) it was “inactive”; in assay [14], “inactive”; in assay [15] it was “inactive”; in assay [16], “inactive”; in assay [17], “inactive”.

These data come from PubChem BioAssay (EPA / NIEHS).
